ELG1 genotoxic: inducers of genotoxicity in HEK293T ELG1-luciferase cells; 330,000 compounds, 1.3% hits; Potency, µM (titrated, usually from 46 µM), inactives show top-dose activity change, positive = activation, usual class: activators; HEK293T ELG1-luciferase reporter, luminescence, 16 h; further: % of control where 0% means no effect; nearly all actives have a fitted effect of over 60% in size
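ELG1-luciferase HEK293T cells, 2,000/well; compound pinned in; 16 hr, 37 °C, 5% CO2; ONE-Glo, 30 min RT; luminescence on CCD imager.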
KinaseGlo FLuc: blocks Kinase-Glo luciferase, a counter-screen artifact; Q27757; Kinase-Glo luciferase, ATP luminescence, 8 min; Potency, µM (doses to about 38.3 µM), for inactives: top-dose activity change, negative = inhibition, actives largely listed as inhibitors; 200,000 compounds, 0.28% hits; AID 1379; further: on the % scale 0 is the no-effect control and ±100 the full control effect; nearly all actives have a fitted effect of over 60% in size
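Substrate mix (final 50 mM imidazole pH 7.2, 50 mM KCl, 7 mM MgCl2, 10 uM ATP, 0.01% Tween 20, 0.05% BSA) plus pin-tool compound, then Kinase-Glo detection mix; 8 min ambient, luminescence read.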
FLuc counter: counter-screen for miR-21 project: firefly luciferase inhibitors or activators. Potency, µM (series often up to 57.5 µM), without a hit: at the top dose activity change, negative = inhibition, actives largely listed as inhibitors. 360,000 compounds, 6.9% hits. purified FLuc, Km substrates, luminescence inhibition. P08659;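 further: plate controls were vehicle for no effect and reference inhibitor for full effect; nearly all actives have a fitted effect of over 55% in size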
Target sequence (P08659 whole entry, looked up): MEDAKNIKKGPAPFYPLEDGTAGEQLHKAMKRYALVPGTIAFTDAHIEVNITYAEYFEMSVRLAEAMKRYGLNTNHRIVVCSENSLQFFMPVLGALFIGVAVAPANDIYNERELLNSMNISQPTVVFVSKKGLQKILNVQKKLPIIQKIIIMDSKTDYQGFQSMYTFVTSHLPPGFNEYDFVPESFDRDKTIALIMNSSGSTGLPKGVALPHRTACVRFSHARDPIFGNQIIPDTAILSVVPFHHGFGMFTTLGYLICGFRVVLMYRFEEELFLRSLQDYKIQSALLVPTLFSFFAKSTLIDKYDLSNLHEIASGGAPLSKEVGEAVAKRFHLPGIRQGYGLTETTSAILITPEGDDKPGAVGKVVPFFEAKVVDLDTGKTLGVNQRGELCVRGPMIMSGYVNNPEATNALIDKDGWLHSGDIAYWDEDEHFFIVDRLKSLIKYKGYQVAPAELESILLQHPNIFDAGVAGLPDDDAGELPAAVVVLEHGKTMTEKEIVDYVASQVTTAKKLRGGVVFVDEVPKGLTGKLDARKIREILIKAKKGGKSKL
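Purified P. pyralis luciferase (10nM final) with 10uM D-luciferin and 10uM ATP (Km levels) in 50mM Tris acetate pH 7.5, 10mM Mg acetate, 0.01% Tween-20, 0.05% BSA; qHTS 6-point titration, ~60 µM downward; luminescence read.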
SMN2 splice enh: SMN2 splice variant enhancement | HEK293 SMN2-luciferase splicing reporter, luminescence, 30-36 h | Potency, µM (doses to about 46.1 µM), for inactives: top-dose activity change, positive = activation, actives largely listed as activators | 210,000 compounds, 2.8% hits | AID 1458; further: % of control where 0% means no effect; nearly all actives have a fitted effect of over 55% in size
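HEK293 cells carry an SMN2 minigene-luciferase reporter in which exon 7 inclusion puts luciferase in frame. Cells were seeded at 2000 cells/well, attached for 10-12 hours, then exposed to compounds for 30-36 hours at 37C before ONE-Glo luminescence.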
Rab9 promoter act: activates the Rab9 promoter | Huh7 Rab9 promoter-luciferase reporter, luminescence, 24 h | Potency, µM (titrated, usually from 9.22 µM), without a hit: top-dose activation, negative = inhibition, usual class: activators | 320,000 compounds, 2.8% hits; further: % of control where 0% means no effect; nearly all actives have a fitted effect of over 60% in size
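Quantitative HTS format; Huh7 Rab9-luciferase reporter cells (1500/well) receive compound 2 h post-plating, incubate 24 h at 37 °C, then get luciferase reagent for 10 min before luminescence reading.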
NPC1 promoter act: activates the NPC1 promoter. Potency, µM (highest dose often 9.22 µM), without a hit: top-dose activation, usual class: activators. Huh7 NPC1 promoter luciferase reporter, 24 h. 320,000 compounds, 2.4% hits. AID 485313; further: % of control where 0% means no effect; nearly all actives have a fitted effect of over 60% in size
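Quantitative HTS used a cell-based reporter: Huh7 cells stably bearing the NPC1 promoter upstream of luciferase were treated with compounds for 24 h, and promoter activation was read as luminescence.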
The depositor's hits bear a star; ? = inconclusive; . = no result shown; [ ] = dose if it differs, or a comment. Rows were chosen to be rich in hits. Some 7.3% of all compounds tested hit in one or more screens of this group. The call rests on the fitted dose curve; in most records, active means well fitted curve in the direction sought with a large enough effect; inconclusive means small, poorly fitted or top-dose-only effect, or another doubt; inactive means no such curve, though single readings can be large; an effect the other way counts as inactive or inconclusive. Potency means the concentration at half of the fitted maximal effect.

SMILES	ELG1 genotoxic	KinaseGlo FLuc	FLuc counter	SMN2 splice enh	Rab9 promoter act	NPC1 promoter act
Cc1cc(C)cc(NC(=S)Nc2cccc3ccccc23)c1	?	.	21.3µM*	.	2.51µM*	2.51µM*
CCOC(=O)C1(Cc2ccccc2Cl)CCN(C(=O)CN2CCOC2=O)CC1	?	-0.3%	10.7µM*	.	3.55µM*	?
COc1ccc(CCNC(=O)CSc2cn(CCNC(=O)c3ccccc3F)c3ccccc23)cc1OC	.	.	-1.0%	-15.8%	.	.
C=C(C)[C@@H]1CC[C@]2(C(=O)O)CC[C@]3(C)[C@H](CCC4[C@@]5(C)CC[C@H](O)C(C)(C)[C@@H]5CC[C@]43C)[C@@H]12 (stereo partly specified)	.	.	.	7.5%	.	.
Cc1cc(N=Cc2c(CO)cnc(C)c2O)c(N=Cc2c(CO)cnc(C)c2O)cc1C.[Zn]	.	-1.9%[7.66 µM]	.	-15.4%[9.22 µM]	.	.
COc1ccc(C(=O)COC(=O)CCc2ccccc2)cc1	-2.7%	.	26.9µM*	.	-2.2%	-5.4%
CCOc1ccc(OCC)c(NC(=O)CCc2nc3cccnc3n2-c2ccccc2)c1	.	.	5.8%	-17.6%	.	.
C/C=C/C(=O)Nc1nnc(C2CCCCC2)s1	0.9%	-1.7%	26.9µM*	.	0.6%	-4.1%
O=C(O)c1cc2ccccc2c(S(=O)(=O)O)c1O	.	-0.8%[7.66 µM]	.	-10.0%[9.22 µM]	.	.
Cc1cc(/C=C(\C#N)C(=O)O)c(C)n1-c1ccc(Br)cc1	3.6%	.	16.9µM*	.	0.8%	-5.4%
O=C(NC(=S)Nc1ccccn1)c1ccco1	?	-17.0%	21.3µM*	10µM*	2µM*	2.24µM*
CCN(CC)CCNC(=O)Nc1ccc2c(c1)N(Cc1ccccc1)C(=O)c1ccccc1S2	.	.	-1.9%	-8.4%	.	.
CCCCN(Cc1ccccc1)C(=O)c1oc(=O)c2ccccc2c1-c1ccc(C)cc1	.	.	-9.7%	-6.3%	.	.
CCC(=O)OCc1cnc(C)c2oc(=O)c(C(=O)Nc3ccccc3C(F)(F)F)cc12	.	.	0.2%	.	.	.
COc1cc(/C=N\NC(=O)c2ccc(-c3ccccc3)cc2)cc(Br)c1O	-10.6%	.	10.7µM*	.	4.9%	-0.1%
CCn1c(-c2ccccc2)csc1=Nc1ccc(S(=O)(=O)O)cc1	-0.4%	4.7%	3.79µM*	-18.5%	?	?
COc1cccc(NC(=O)c2cccc(OC)c2OC)c1	10.3µM*	-7.2%	21.3µM*	15.8µM*	?	?
CCOc1cc(C(=O)N=c2sccn2C)ccc1OC(F)F	0.3%	.	-17.6%	.	?	11.0%
O=C(O)CCCCn1ccc(=O)[nH]c1=O	.	-1.7%[7.66 µM]	.	-8.0%[9.22 µM]	.	.
C/C(=N\NC(N)=O)c1ccc(-n2ccnc2)cc1	5.7%	-0.3%	-1.4%	-2.7%	1.4%	-4.6%
CC1CCN(C(=O)CSc2c(C(C)C)cnc3c2c(=O)n(C)c(=O)n3C)CC1	.	.	-5.6%	.	.	.
c1csc(-c2nc3ccccc3s2)c1	?	.	2.69µM*	.	3.55µM*	2.51µM*
COc1ccc(-c2nnc(NC(=O)c3ccco3)s2)cc1	?	.	1.51µM*	.	0.794µM*	3.55µM*
COc1ccc(NC2=C(c3ccc(OC)cc3)C(=O)c3ccccc32)cc1	5.0%	-4.2%	-2.4%	-4.5%[1.84 µM]	12.1%	5.8%
COC(=O)COc1cc2ccccc2cc1C(=O)Nc1ccccc1	3.1%	2.6%	9.53µM*	-31.3%	-0.5%	0.1%
SMILES	ELG1 genotoxic	KinaseGlo FLuc	FLuc counter	SMN2 splice enh	Rab9 promoter act	NPC1 promoter act
Cc1c(Cl)c(S(N)(=O)=O)cc(S(N)(=O)=O)c1NC(=O)c1ccc(Cl)cc1	.	-2.5%[7.66 µM]	.	0.4%[9.22 µM]	.	.
COc1cccc(CNC(=O)C2CCN(C(=O)N3CCOc4ccc(Cl)cc43)CC2)c1OC	.	.	-9.7%	.	.	.
COc1ccccc1OCCNC(=O)c1ccc2c(c1)OCCO2	?	.	?	.	2.24µM*	3.16µM*
O=C(Nc1ccccn1)c1cc2ccccc2o1	?	8.91µM*	0.301µM*	0.708µM*	0.562µM*	?
CCn1cc(C(=O)NCCc2ccc(OC)c(OC)c2)c(=O)c2cc(S(=O)(=O)N3CCC(C)CC3)ccc21	.	.	3.5%	4.1%	.	.
COc1ccc(Nc2oc(COc3ccc(C)cc3)nc2C#N)cc1	0.7%	2.6%	-18.5%	-87.3%	-3.8%	0.4%
CCOC(=O)c1cc(-c2ccc(OC)cc2)n(CCC(=O)NC2CCC(C)CC2)c1C (stereo unspecified)	.	.	-0.2%	.	.	.
CCOC(=O)Cc1csc(NC(=O)c2ccc(Br)o2)n1	7.2%	1.2%	?	-4.4%	0.7%	-2.0%
COc1ccc(OCC(=O)Nc2ccc(NC(=O)c3ccco3)cc2)cc1	?	-6.4%	0.0%	28.2µM*	23.9%	13.7%
CCc1ccc(NC(=O)CC2C(=O)N(c3ccc(Cl)cc3)C(=O)N2C2CCCC2)cc1 (stereo unspecified)	.	.	-1.5%	.	.	.
CCOC(=O)CCc1c(C)c2ccc(OCc3ccc([N+](=O)[O-])cc3)cc2oc1=O	5.7%	9.0%	4.4%	-4.8%	1.1%	3.1%
CC(=O)Nc1ccc(N=Nc2ccccc2)cc1	10.3µM*	0.9%	6.01µM*	10µM*	2.82µM*	2.82µM*
O=C(/C=C/c1ccc(Br)o1)Nc1nccs1	?	-1.4%	?	12.6µM*	2.82µM*	3.16µM*
Cc1ccc(CNC(=O)Cn2ccn(-c3cc(C)cc(C)c3)c(=O)c2=O)cc1	.	.	-3.4%	.	.	.
Cc1cc2oc(=O)c(CC(=O)O)c(C)c2c2occ(-c3ccccc3)c12	.	.	6.01µM*	21.1%	.	.
NC(=O)C1CCN(c2nc(-c3cccc(N)c3)cs2)CC1	?	.	?	.	1.8%	3.1%
CCOc1ccc2c(c1)S/C(=C\c1cccs1)C(=O)N2	?	.	9.53µM*	.	?	?
CC(C)(C)C(=O)Nc1nnc(SCc2cccc(F)c2)s1	15.2%	-2.6%	19µM*	?	2µM*	?
CCOc1ccc(Nc2ccc([N+](=O)[O-])c3nonc23)cc1	20.2%	.	12µM*	.	4.47µM*	?
O=C(Nc1ccc(Cl)cn1)c1cc2ccccc2o1	0.82µM*	-8.8%	1.9µM*	7.94µM*	1.78µM*	3.55µM*
O=C(NCc1cccs1)c1cc(-c2cccc(Cl)c2)on1	?	-0.4%	-1.9%	-1.2%	?	25.9%
Cc1cc(C(=O)N/N=C/C=C/c2ccccc2)c(C)o1	2.5%	-1.2%	?	-6.4%	0.3%	0.8%
Cc1cc2nc(-c3ccc(OCc4ccccc4F)cc3)cc(C(F)(F)F)n2n1	.	.	-1.3%	4.0%	.	.
Cc1ccc(-n2c(C)cc(C=C(C#N)C#N)c2C)cc1	-0.4%	-4.8%	19µM*	-16.1%	1.1%	3.3%
O=C(NC(=S)Nc1ccc(Cl)cn1)c1cccs1	?	-1.2%	3.01µM*	12.6µM*	5.62µM*	?
CC(C)(C)C1CCc2c(sc(NC(=O)c3cccs3)c2C(N)=O)C1 (stereo unspecified)	?	-5.8%	0.536µM*	-21.1%	3.98µM*	?

Bioassay records from PubChem.
